Assay results: PubChem BioAssay (Tox21)
Values joined by “and” are separate entries in the source; they are usually repeats but may differ in a detail not shown here. Equal values may be shown once. Inconclusive results are not listed. Where a call stands in place of a potency, no number is given. Active and inactive are the calls of the source. Calls come from the whole dose curve; as a rule, active = well fitted cell-killing curve with a large enough effect in the repeat runs; inconclusive = weak or mixed curves, or effect the other way; inactive = no such curve, though single readings can be large or run the other way.

experiment: qHTS assay to identify small molecule antagonists of the peroxisome proliferator-activated receptor gamma (PPARg) signaling pathway - cell viability counter screen (AID 743194); conditions: PPARg-bla HEK293H viability, CellTiter-Glo luminescence, 17 h; Potency: co-treated with 50 nM rosiglitazone unless noted; series mostly up to 62.6 µM; note: nearly all actives have a fitted effect of over 55% in size
Excerpt: U.S. Tox21 Program National Center for Advancing Translational Sciences [NCATS] NIH Chemical Genomics Center [NCGC] U.S. Environmental Protection Agency [EPA] National Institutes of Environmental Health Sciences [NIEHS] National Toxicology Program [NTP] U.S. Food and Drug Administration [FDA] Tox21 Assay Overview: The peroxisome proliferator-activated receptors (PPARs) are lipid-activated transcription factors of the nuclear receptor superfamily with three distinct subtypes namely PPAR alpha, PPAR delta (also called PPAR beta) and PPAR gamma (PPARg). All these subtypes heterodimerize with Retinoid X receptor (RXR) and these heterodimers regulate transcription of various genes. PPAR-gamma receptor (glitazone receptor) is involved in the regulation of glucose and lipid metabolism. To identify the compounds that activate PPAR-gamma signaling, GeneBLAzer PPAR gamma UAS-bla HEK293H cell line (Invitrogen, Carlsbad, CA, USA) containing a beta-lactamase reporter gene under the control of an Upstream Activator Sequence (UAS) was used to screen the Tox21 compound library. The cytotoxicity of the Tox21 compound library against the PPARg-bla cell line was tested in parallel by measuring the cell viability using CellTiter-Glo assay in the same wells.
Tox21 Assay Protocol Summary: PPARg-bla cells were dispensed at 3000 cells/5uL/well in 1536-well black wall/clear bottom plates using a Multidrop Combi (Thermo Fisher Scientific, Waltham, MA) dispenser. After the assay plates were incubated at 37 C and 5% CO2 for 5 h, 23 nL of compounds dissolved in DMSO, positive controls or DMSO only was transferred to the assay plate by a Pintool station (Kalypsys, San Diego, CA), followed by addition of 1ul Rosiglitazone (50 nM, final concentration in the wells). The assay plates were incubated at 37 C for 17 h, and then 1 uL of LiveBLAzerTM B/G FRET substrate was added using a Bioraptr Flying Reagent Dispenser (FRD) workstation (Beckman Coulter, Indianapolis, IN, USA). The assay plates were incubated at room temperature for 1 h and fluorescence intensity was measured by an Envision plate reader (PerkinElmer, Shelton, CT). For cell viability readout that measures cytotoxicity, 4 ul/well of CellTiter-Glo reagent was added into the assay plates using a Flying Reagent Dispenser. After 30 min incubation at room temperature, the luminescence intensity in the plates was measured using a ViewLux plate reader (PerkinElmer).
Potency is the fitted concentration of half-maximal effect.

Compound	Potency
CCC[CH2][Sn]([CH2]CCC)([O]C(C)=O)[O]C(C)=O	2.78 µM (active)
N#Cc1sc2c(=O)c3ccccc3c(=O)c=2sc1C#N	19.5 µM (active)
C=CCOC(=O)c1ccccc1N	inactive
CC1CN1 (stereo not given)	inactive
CCNS(=O)(=O)C(F)(F)C(F)(F)C(F)(F)C(F)(F)C(F)(F)C(F)(F)C(F)(F)C(F)(F)F	inactive
S=C=Nc1ccccc1	inactive
CNC(C)(C)Cc1ccccc1	inactive
CCCCCCC[CH2][Sn]([Cl])([Cl])[CH2]CCCCCCC	48.9 µM (active)
N#Cc1c2ccccc2cc2ccccc12	inactive
C=CCBr	inactive
O=c1[nH]c2cc(Cl)ccc2n1C1CCNCC1	inactive
Cc1cnc2c(C(=O)O)c(Cl)ccc2c1	inactive
CN(C)c1ccc(N)cc1	inactive
BrCCCBr	inactive
O=c1c2ccccc2c(=O)c2c1cc(Cl)c1[nH]c3c([nH]c12)c(Cl)cc1c(=O)c2ccccc2c(=O)c13	inactive
O=[N+]([O-])c1ccc(CCl)cc1	inactive
CC(Cc1ccc(O)cc1)NCC(O)c1cc(O)cc(O)c1 (stereo not given)	inactive
CCC[CH2][Sn]([CH2]CCC)([CH2]CCC)[CH2]CCC	19.5 µM (active)
[C-]1=CC=CC1.[Cl][Zr+2][Cl].c1cc[cH-]c1	inactive
CCCCCON=O	inactive

Compound	Potency
CNC(=O)O/N=C(\C)C(C)S(C)(=O)=O (stereo not given)	inactive
O=[N+]([O-])c1ccc(Cl)c(Cl)c1Cl	inactive
Cc1ccn2nc(S(=O)(=O)Nc3c(F)cccc3F)nc2n1	inactive
C=CC(=O)[O][Sn]([CH2]CCC)([CH2]CCC)[CH2]CCC	0.389 µM (active)
O=C(O)[C@H](O)[C@@H](O)C(=O)O	inactive
[F][Sn]([c]1ccccc1)([c]1ccccc1)[c]1ccccc1	0.616 µM (active)
CN1C2CCC(C)(C)C1CC(OC(=O)C(O)(c1cccs1)c1cccs1)C2 (stereo not given)	inactive
O=S1OCC2C(CO1)C1(Cl)C(Cl)=C(Cl)C2(Cl)C1(Cl)Cl (stereo not given)	55 µM (active) and 24.5 µM (active)
Oc1cccc(Cl)c1Cl	inactive
CC(Cl)CCl (stereo not given)	inactive
CC(C)Br	inactive
CO/N=C(/C1=NOCCO1)c1ccccc1Oc1ncnc(Oc2ccccc2Cl)c1F	inactive
CNC(=O)Oc1cc(C)cc(C(C)C)c1	inactive
COC(=O)C(C)N(C(=O)c1ccco1)c1c(C)cccc1C (stereo not given)	inactive
C[C@]12Cc3cn[nH]c3C[C@@H]1CC[C@@H]1[C@@H]2CC[C@@]2(C)[C@H]1CC[C@]2(C)O	inactive
C=CC(=C)C	inactive
CC1(C)C(C=C(Cl)Cl)C1C(=O)OC(C#N)c1ccc(F)c(Oc2ccccc2)c1 (stereo not given)	inactive
COC(=O)c1ccccc1S(=O)(=O)NC(=O)Nc1nc(C)nc(OC)n1	inactive
CC1CCCC1	inactive
CC(C)[C@@H](Nc1ccc(C(F)(F)F)cc1Cl)C(=O)OC(C#N)c1cccc(Oc2ccccc2)c1 (stereo not given in full)	inactive
